Hits are enriched below; roughly 0.3% of the tested compounds scored in any of these assays.
hcGAS inh = Primary biochemical luminescence assay for human cyclic GMP-AMP synthase inhibitors. Q8N884. AID 1259398, 2018. recombinant h-cGAS, ATP depletion, Kinase-Glo luminescence. hit rate 0.081% among 290,000. inhibition, % at 12.5 µM
Target sequence (Q8N884 whole entry, looked up): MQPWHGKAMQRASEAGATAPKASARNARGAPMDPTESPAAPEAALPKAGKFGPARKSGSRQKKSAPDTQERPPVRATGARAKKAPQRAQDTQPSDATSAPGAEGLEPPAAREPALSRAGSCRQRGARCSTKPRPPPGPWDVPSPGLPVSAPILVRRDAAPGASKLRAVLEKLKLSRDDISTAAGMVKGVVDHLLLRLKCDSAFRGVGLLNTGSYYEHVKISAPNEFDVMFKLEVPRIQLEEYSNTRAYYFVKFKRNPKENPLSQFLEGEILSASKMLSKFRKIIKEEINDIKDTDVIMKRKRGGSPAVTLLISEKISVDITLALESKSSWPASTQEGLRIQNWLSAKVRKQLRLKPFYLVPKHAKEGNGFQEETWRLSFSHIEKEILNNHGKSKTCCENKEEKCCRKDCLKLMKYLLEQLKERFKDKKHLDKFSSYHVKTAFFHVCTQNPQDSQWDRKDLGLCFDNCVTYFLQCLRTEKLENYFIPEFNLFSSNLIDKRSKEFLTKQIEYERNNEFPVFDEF
mcGAS inh = cyclic GMP-AMP synthase inhibitors, mouse, primary biochemical chemiluminescence. AID 1259399, 2018. hit rate 0.15% among 160,000. inhibition, % at 12.5 µM. Q8C6L5. recombinant cGAS, Kinase-Glo ATP depletion luminescence
NPYLR7 ag = agonists of mosquito NPYLR7 receptor, primary screen, cell-based, Aedes aegypti, calcium fluorescence, mosquito biting behavior; activation, % at 10 µM; hit rate 0.15% among 270,000; Aedes aegypti neuropeptide Y-like receptor 7 (NPYLR7); HEK293T NPYLR7/Galpha15, GCaMP6s calcium fluorescence; in the data active = activation above about 40%
Hits are given with their value; ! = not active in a repeat. Rule as the data show it, unless noted: active = inhibition above about 40%; inactive = the rest.

What do the screens show for `O=C(N=Nc1c(O)[nH]c2ccc(Br)cc12)c1ccccc1O`?
hcGAS inh: inactive; mcGAS inh: inactive; NPYLR7 ag: inactive

How did O=C(Cn1cnc2c(nnn2Cc2ccc(Cl)cc2)c1=O)c1ccc(Cl)cc1 do in these assays?
hcGAS inh: inactive; NPYLR7 ag: inactive

What do the screens show for `N#CC(C#N)=C1C=C2C=C(N3CCCC3)CCC2CC1` (centres undefined)?
hcGAS inh: inactive; mcGAS inh: inactive; NPYLR7 ag: 90

How did CC(c1cccc(O)c1)N(C)CCc1ccncc1 (centres undefined) do in these assays?
hcGAS inh: inactive; mcGAS inh: inactive; NPYLR7 ag: inactive

How did COc1cc(C)c2c(c1C=O)Oc1c(c(C)c(O)c3c1C(O)OC3=O)OC2=O (centres undefined) do in these assays?
hcGAS inh: 70; mcGAS inh: 41; NPYLR7 ag: inactive

How did O=C1c2cccc3c(C#Cc4ccccc4)ccc(c23)C(=O)N1c1ccccc1 do in these assays?
hcGAS inh: inactive; NPYLR7 ag: inactive

What do the screens show for `C=CCNc1ccc2c3c(cccc13)C(=O)N(c1ccccc1)C2=O`?
hcGAS inh: inactive; mcGAS inh: inactive; NPYLR7 ag: 99

How did COC(=O)Cc1ccc(C(=O)CCl)s1 do in these assays?
hcGAS inh: inactive; mcGAS inh: 56; NPYLR7 ag: inactive

What do the screens show for `O=C1NC(=S)S/C1=C/c1cccc(O)c1`?
hcGAS inh: inactive; NPYLR7 ag: inactive

How did COc1ccc(Oc2nc3c(C)cccn3c(=O)c2/C=C(\C#N)c2nc3ccccc3s2)cc1 do in these assays?
hcGAS inh: inactive; mcGAS inh: inactive; NPYLR7 ag: inactive

How did CC1(C)OC2OC(C(O)c3cc(O)c4c(c3O)C(=O)c3ccccc3C4=O)C(C)(O)C2O1 (centres undefined) do in these assays?
hcGAS inh: inactive; NPYLR7 ag: 106

Results for CC(=O)N1CCc2c(sc(NC(=O)Cc3ccccc3)c2-c2nc3ccccc3s2)C1 ?
hcGAS inh: inactive; NPYLR7 ag: inactive

How did COc1cc([N+](=O)[O-])cc(/C=C2/SC(=S)N(CC(=O)O)C2=O)c1O do in these assays?
hcGAS inh: inactive; mcGAS inh: inactive; NPYLR7 ag: inactive

Results for CN1C(=CC(=O)C(F)(F)F)Sc2ccccc21 ?
hcGAS inh: inactive; mcGAS inh: inactive; NPYLR7 ag: inactive

Results for Cc1ncc(-c2ccc(NC(=O)c3ccc(N4CCCC4)nc3)cc2)o1 ?
hcGAS inh: inactive; NPYLR7 ag: inactive

What do the screens show for `COc1ccc(-n2ccnc2-c2ccc(C#CC(C)(C)O)cc2)cn1`?
hcGAS inh: inactive; NPYLR7 ag: 57

How did CC(C)N1CCc2c(sc(NC(=O)C3CC3)c2-c2nc3ccccc3s2)C1 do in these assays?
hcGAS inh: 45; mcGAS inh: inactive; NPYLR7 ag: 166

What do the screens show for `COc1cc(C=C2C(=O)N(C)C(=O)N(C)C2=O)cc(I)c1O`?
hcGAS inh: inactive; mcGAS inh: inactive; NPYLR7 ag: inactive

How did O=C1SC(Nc2ccc(I)cc2)C(=O)N1c1ccccc1 (centres undefined) do in these assays?
hcGAS inh: inactive; mcGAS inh: inactive; NPYLR7 ag: 63

Results for CC(C)CN1C(=O)SC(Nc2ccccc2)C1=O (centres undefined) ?
hcGAS inh: inactive; mcGAS inh: inactive; NPYLR7 ag: inactive

How did CC(C)NCC(O)c1cc(O)cc(O)c1 (centres undefined) do in these assays?
hcGAS inh: inactive; mcGAS inh: inactive; NPYLR7 ag: inactive

How did N#CC(=Cc1ccc(C=C(C#N)c2nnc3n2CCCCC3)cc1)c1nnc2n1CCCCC2 do in these assays?
hcGAS inh: inactive; NPYLR7 ag: inactive

What do the screens show for `CCC1=NN2C(=N)/C(=C\c3ccc(OC)c(OC)c3OC)C(=O)N=C2S1`?
hcGAS inh: inactive; mcGAS inh: 44; NPYLR7 ag: inactive

How did CC(C)(C)c1ccc(/C=C2\SC(=S)NC2=O)cc1 do in these assays?
hcGAS inh: inactive; mcGAS inh: inactive; NPYLR7 ag: inactive

What do the screens show for `N#Cc1ccc([N+](=O)[O-])c(O)c1`?
hcGAS inh: inactive; NPYLR7 ag: inactive

Results for Cc1nc(SCCO)c2c3c(sc2n1)CCCC3 ?
hcGAS inh: inactive; mcGAS inh: inactive; NPYLR7 ag: inactive

What do the screens show for `Cc1cccc(Oc2nc3ccccn3c(=O)c2/C=C(\C#N)c2nc3ccccc3s2)c1`?
hcGAS inh: inactive; mcGAS inh: inactive; NPYLR7 ag: 89

How did O=S(=O)(c1ccc(C(F)(F)F)cc1Cl)N1CCN(c2c(-c3ccccc3)cnc3ncnn23)CC1 do in these assays?
hcGAS inh: inactive; mcGAS inh: inactive

How did CC(C)N(CC(=O)N(Cc1ccc(F)cc1)Cc1ccco1)S(=O)(=O)c1cc(Cl)ccc1Cl do in these assays?
hcGAS inh: inactive; mcGAS inh: inactive

What do the screens show for `CC(C)C(=O)Nc1sc2c(c1-c1nc3ccccc3s1)CCN(C(C)C)C2`?
hcGAS inh: 78; mcGAS inh: 90; NPYLR7 ag: 66

What do the screens show for `CCN(CC)c1ccc(/C=N\Nc2ncnc3nc[nH]c23)cc1`?
hcGAS inh: inactive; NPYLR7 ag: inactive

How did CN(C(=O)Cn1ncc2ccccc21)C1CCCN(CCCc2ccccc2)C1 (centres undefined) do in these assays?
hcGAS inh: inactive; mcGAS inh: inactive; NPYLR7 ag: inactive

Results for O=c1nc2sc3[nH]c(=O)sc3cc-2s1 ?
hcGAS inh: inactive; mcGAS inh: 46; NPYLR7 ag: 244

How did O=C(CCc1ccccc1)N1CCCC(OCc2cccc(C(F)(F)F)c2)C1 (centres undefined) do in these assays?
hcGAS inh: inactive; NPYLR7 ag: inactive

Results for CN(C)c1ccc(/C=C2/SC(=S)N(CC(=O)O)C2=O)cc1Br ?
hcGAS inh: inactive; NPYLR7 ag: 124

Results for COc1ccc(-n2nc(C)c(-c3ccccc3)c2NC(=O)CN(CC(C)C)C(=O)CCc2ccccc2)cc1 ?
hcGAS inh: inactive; mcGAS inh: inactive; NPYLR7 ag: inactive

How did COC(=O)/C(C#N)=C/c1c(Oc2ccc(C)cc2)nc2ccccn2c1=O do in these assays?
hcGAS inh: inactive; mcGAS inh: inactive; NPYLR7 ag: inactive

What do the screens show for `COc1cccc(-c2cc(C(=O)N(CCC(=O)NCCC3CCCN3C)CC(C)C)no2)c1` (centres undefined)?
hcGAS inh: active; NPYLR7 ag: inactive

What do the screens show for `CCC(C)C(NC(=O)Nc1ccccc1Br)C(=O)Nc1nnc(-c2ccc(C)cc2)s1` (centres undefined)?
hcGAS inh: inactive; mcGAS inh: inactive; NPYLR7 ag: inactive

What do the screens show for `CCC(=O)Oc1ccc2c(c1)O/C(=C\c1ccco1)C2=O`?
hcGAS inh: inactive; mcGAS inh: 80; NPYLR7 ag: inactive

How did Cc1ccc2nc(CNc3c(C)cccc3C(=O)N3CCCC3)cc(=O)n2c1 do in these assays?
hcGAS inh: inactive; NPYLR7 ag: inactive

How did O=C(c1ccccc1)c1ccc2c3c(cccc13)C(=O)N(c1ccccc1)C2=O do in these assays?
hcGAS inh: inactive; mcGAS inh: inactive; NPYLR7 ag: inactive

Screening results as filed in PubChem BioAssay.
